SKKanGAS inh: S. pyogenes SKKanGAS growth inhibitors in kanamycin, primary screen, streptokinase expression inhibitor project, SKKanGAS strain, BacTiter-Glo luminescence; 6 h; AID 1662, 2009; actives 1.3% (n = 300,000); inhibition, % at 7.5 µM;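 active = mean replicate score, as percent of positive control median, at least 50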;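 also: strain carries kanamycin resistance gene driven by streptokinase promoter and grows in 40 µg/ml kanamycin; loss of luminescence reflects streptokinase promoter inhibition or plain growth inhibition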
tim23-1 inh: growth inhibitors of tim23-1 mutant yeast, primary screen, luminescence, uHTS; AID 463212, 2010; actives 1.3% (n = 330,000); inhibition, % at 20 µM; S. cerevisiae tim23-1 growth, BacTiter-Glo luminescence, 24 h;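 active = growth inhibition of the mutant yeast at or above 50%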;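 also: temperature-sensitive mutant grown at 25 °C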
TIM10 inh: growth inhibitors of isogenic TIM10 control yeast, primary screen, counter-screen for tim10-1 yeast inhibitor project, luminescence, uHTS; S. cerevisiae TIM10 strain growth, BacTiter-Glo luminescence, 24 h; inhibition, % at 10 µM; actives 1.4% (n = 330,000);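 active = inhibition of 40% or more at the single tested concentration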;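 also: wild-type TIM10 isogenic control strain grown at permissive 25 °C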
ATG4B inhibitor: ATG4B protease inhibitors, primary screen, biochemical, fluorescence, uHTS | actives 0.51% (n = 340,000) | ATG4B cleavage of LC3-PLA2, NBD-HPC fluorescence, 1 h | inhibition, % at 8.33 µM; in the data active = inhibition above about 40%
Target sequence (Q9Y4P1 whole entry, looked up): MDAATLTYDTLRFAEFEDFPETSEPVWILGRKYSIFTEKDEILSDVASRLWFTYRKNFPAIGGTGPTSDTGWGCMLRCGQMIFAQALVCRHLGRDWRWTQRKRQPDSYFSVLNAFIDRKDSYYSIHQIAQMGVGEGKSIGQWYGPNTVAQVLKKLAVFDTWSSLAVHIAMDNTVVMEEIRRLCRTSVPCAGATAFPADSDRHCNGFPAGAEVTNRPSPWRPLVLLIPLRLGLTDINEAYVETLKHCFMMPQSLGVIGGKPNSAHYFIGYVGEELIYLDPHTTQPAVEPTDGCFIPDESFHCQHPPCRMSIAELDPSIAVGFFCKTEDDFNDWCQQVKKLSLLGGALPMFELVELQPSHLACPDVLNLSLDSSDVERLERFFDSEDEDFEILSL
tim10-1 inh: growth inhibitors of tim10-1 mutant yeast, primary screen, luminescence, uHTS; actives 2.2% (n = 330,000); inhibition, % at 20 µM; S. cerevisiae tim10-1 ts strain growth, BacTiter-Glo, 24 h; AID 463190, 2010;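 active = inhibition of at least 40%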;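 also: mutant grown at 25 °C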
PfHsp90 yeast 2: growth inhibition of PfHsp90-expressing yeast, primary screen, antimalarial PfHsp90 inhibitor project, S. cerevisiae, BacTiter-Glo luminescence, single point, set 2; BacTiter-Glo ATP, 48 h; yeast lacking PDR1 and PDR3 efflux regulators; AID 504621, 2011; actives 0.32% (n = 310,000); inhibition, % at 9.4 µM;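 active = every replicate shows inhibition above about 80%, whatever the replicate mean, limit read from the data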
TIM10 conf: growth inhibitors of wild-type TIM10 yeast, confirmation, counter-screen for tim10-1 synthetic lethality project, single concentration, luminescence, S. cerevisiae; AID 463215, 2010; actives 63% (n = 4,600); shares compounds with TIM10 inh; S. cerevisiae tim10 strain growth, BacTiter-Glo luminescence, 24 h; inhibition, % at 10 µM;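 active = inhibition of yeast growth at or above a set limit in either of two replicates at 10 µM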; also: this counterscreen used the strain with wild-type TIM10
tim23-1 confirm: tim23-1 mutant yeast growth inhibitors, confirmation, luminescence, single concentration; shares compounds with tim23-1 inh; S. cerevisiae tim23-1 growth, BacTiter-Glo luminescence, 24 h; inhibition, % at 20 µM; actives 83% (n = 4,400); AID 463218, 2010;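 active = inhibition above about 39% in either of two replicate wells at 20 µM, limit read from the data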;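 also: temperature-sensitive tim23-1 mutant grown at 25 °C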
Each line names hits and unclear results; the compound was inactive in the other large screens (follow-up assays come after a bar, where shown). Compounds with a hit are over-represented: about 4.7% of the library has one in this group of screens.

CCOC(=O)c1cnc(-n2nc(C)cc2C)nc1N1CC(C)OC(C)C1 (stereo unspecified)	none
CCOn1c(=O)c(-c2ccccc2)[n+]([O-])c2ccccc21	none
CN(C(=O)COC(=O)c1cccc(NS(=O)(=O)c2ccc(F)c(F)c2)c1)C1CCS(=O)(=O)C1 (stereo unspecified)	none
O=[N+]([O-])c1ccc(CNc2ccc(F)cc2)s1	tim23-1 inh 51.1 | tim23-1 confirm 45.5
Cc1cccc(NC(=O)COc2ccc(Br)cc2/C=N/O)c1	tim23-1 inh 50, TIM10 inh 56 | TIM10 conf 61 | tim23-1 confirm 78
Cc1nc(C)c(-c2csc(Nc3ccccn3)n2)s1	tim23-1 inh 54, TIM10 inh 48 | TIM10 conf 47 | tim23-1 confirm 45
O=C(COc1ccc(Br)cc1Br)NC(=O)NC1CCCC1	none
CCCOC(=O)Oc1ccc2c(=O)c(Oc3cc(C)cc(C)c3)coc2c1	tim23-1 inh 51, TIM10 inh 47 | TIM10 conf 41 | tim23-1 confirm 53
Cc1ccccc1OCCNC(=O)/C=C/c1ccc([N+](=O)[O-])cc1	none
COc1cc(NC(=O)C2=C(N3CCOCC3)/C(=C\c3ccc(Cl)cc3Cl)CC2)cc(OC)c1OC	none
CCCOc1ccc(/C=c2\sc3ncnn3c2=O)cc1	none
O=C(O)c1ccccc1C(=O)N(Cc1ccccc1)Cc1ccccc1	none
CC(C)(CO)CNC(=O)CC1C(=O)NCCN1CC(c1ccccc1)c1ccccc1 (stereo unspecified)	none (no result: PfHsp90 yeast 2)
CC(C)(C)n1cnc2cc(NCc3ccc(Br)cc3)ccc21	tim23-1 inh 54.2, TIM10 inh 52.6 | TIM10 conf 37.5 | tim23-1 confirm 69.2
CCc1oc2ccccc2c1C(=O)CCN1CCCCC1	tim23-1 inh 52, TIM10 inh 57 | TIM10 conf 41 | tim23-1 confirm inactive
CCOC(=O)/C(=C\c1ccc(OC)c(OC)c1)C(=O)c1cccnc1	tim23-1 inh 59.4, TIM10 inh 49.8 | TIM10 conf 48.4 | tim23-1 confirm 56.3
CN(C)C(=O)c1c(NC(=O)c2ccco2)sc2c1CCCCC2	tim23-1 inh 59.8 | tim23-1 confirm 48.8
Cc1ccc(C(=O)O/N=C(\N)Cc2ccc([N+](=O)[O-])cc2)c(Cl)c1	tim23-1 inh 88, TIM10 inh 89 | TIM10 conf 96 | tim23-1 confirm 65
Cc1cc(OCC(=O)O/N=C(\N)Cc2cccs2)ccc1Br	none
O=C(Nc1nccs1)c1cccc(S(=O)(=O)N2CCCC2)c1	none
CCOC(=O)c1c(C=O)c2sc(C)cc2n1C	tim23-1 inh 53 | tim23-1 confirm 45
CCOC(=O)c1ccc(NC(=O)c2ccccc2[N+](=O)[O-])cc1	none
O=C(Nc1ccc(F)cc1F)c1cc2ncc(CCCl)cn2n1	none
Cc1cccc(NC(=O)C2C(c3ccccc3)C2(Cl)Cl)c1 (stereo unspecified)	tim23-1 inh 52, TIM10 inh 46 | TIM10 conf 33 | tim23-1 confirm 51
CC(=O)OC1CCC2(C)C(=CCC3C2CCC2(C)C3CC3ON=C(C)C32)C1 (stereo unspecified)	none (no result: SKKanGAS inh, tim23-1 inh, TIM10 inh, tim10-1 inh)
COc1ccc(Nc2nc(N)nc(CSC(=S)N3CCCCC3C)n2)cc1 (stereo unspecified)	tim23-1 inh 53 | TIM10 conf inactive | tim23-1 confirm 45
O=C(NC(=S)NC1CCCCCC1)c1cncc(Br)c1	tim23-1 inh 51, TIM10 inh 44 | TIM10 conf inactive | tim23-1 confirm 42
NC(=O)CSc1nnnn1-c1cccc(Cl)c1	none

High-throughput results: PubChem, several laboratories
